Test results taken from PubChem BioAssay AID1159580 (chemical genetic matrix, 2015).
Hit rate of the full screen: of about 5,500 compounds, about 2,000 (36%) were called active. Inconclusive results (about 18%) are left out. Rule as the data show it: active = normalized growth mostly below about 0.91 (no sharp cut-off); inconclusive = no clear call, values can overlap the other calls; inactive = mostly above about 0.92. Some of the results follow.

Test: chemical genetic growth profiling, strain panel (AID 1159580);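 also: tested at 20 µM; growth read once vehicle control cultures reached saturation at 30 °C; 1 = growth at the plate median or of vehicle wells; lower values mean less growth of the strain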
Conditions: growth OD
[1] = S. cerevisiae deletion strains, locus YAL013W, strain DEP1, hits give low values
[2] = S. cerevisiae deletion strains, locus YBR229C, strain ROT2, hits give low values
[3] = S. cerevisiae deletion strains, locus YCL061C, strain MRC1, hits give low values
[4] = S. cerevisiae deletion strains, locus YDL101C, strain DUN1, hits give low values
[5] = S. cerevisiae deletion strains, locus YDL134C, strain PPH21, hits give low values
[6] = S. cerevisiae deletion strains, locus YDR150W, strain NUM1, hits give low values
[7] = S. cerevisiae deletion strains, locus YEL061C, strain CIN8, hits give low values
[8] = S. cerevisiae deletion strains, locus YGR078C, strain PAC10, hits give low values
[9] = S. cerevisiae deletion strains, locus YHR030C, strain SLT2, hits give low values
[10] = S. cerevisiae deletion strains, locus YJR043C, strain POL32, hits give low values
[11] = S. cerevisiae deletion strains, locus YJR075W, strain HOC1, hits give low values
[12] = S. cerevisiae deletion strains, locus YKL190W, strain CNB1, hits give low values
[13] = S. cerevisiae deletion strains, locus YLR039C, strain RIC1, hits give low values
[14] = S. cerevisiae deletion strains, locus YLR058C, strain SHM2 (second series), hits give low values
[15] = S. cerevisiae deletion strains, locus YLR085C, strain ARP6, hits give low values
[16] = S. cerevisiae deletion strains, locus YLR262C, strain YPT6, hits give low values
[17] = S. cerevisiae deletion strains, locus YML094W, strain GIM5, hits give low values
[18] = S. cerevisiae deletion strains, locus YMR219W, strain ESC1, hits give low values
[19] = S. cerevisiae deletion strains, locus YMR263W, strain SAP30, hits give low values
[20] = S. cerevisiae deletion strains, locus YMR307W, strain GAS1, hits give low values
[21] = S. cerevisiae deletion strains, locus YNL128W, strain TEP1, hits give low values
[22] = S. cerevisiae deletion strains, locus YNL153C, strain GIM3, hits give low values
[23] = S. cerevisiae deletion strains, locus YNL298W, strain CLA4 (second series), hits give low values
[24] = S. cerevisiae deletion strains, locus YNL322C, strain KRE1, hits give low values
[25] = S. cerevisiae deletion strains, locus YNR030W, strain Alg12, hits give low values
[26] = S. cerevisiae deletion strains, locus YOL006C, strain TOP1, hits give low values
[27] = S. cerevisiae deletion strains, locus YPL055C, strain LGE1, hits give low values
[28] = S. cerevisiae deletion strains, locus YPL241C, strain CIN2, hits give low values
[29] = S. cerevisiae deletion strains, locus YPR135W, strain CTF4, hits give low values
[30] = S. cerevisiae deletion strains, locus YJL187C, strain SWE1, hits give low values

Measured: normalized growth

Cc1cccc2c1N(C(=S)Nc1ccccc1Cl)CCC2
active: [2] 0.821 | [3] 0.898 | [5] 0.911 | [7] 0.845 | [8] 0.907 | [9] 0.331 | S. cerevisiae deletion strains, locus YHR087W, strain rtc3, hits give low values 0.787 | [11] 0.876 | [12] 0.648 | [13] 0.439 | [15] 0.602 | [16] 0.406 | [17] 0.712 | [18] 0.851 | [20] 0.219 | [22] 0.913 | [23] 0.582 | [26] 0.508 | [29] 0.273
inactive: [1] 0.966 | [4] 0.972 | [6] 1.01 | S. cerevisiae deletion strains, locus YGR229C, strain SMI1, hits give low values 0.997 | [10] 0.997 | [14] 0.95 | [19] 0.915 | [21] 0.914 | [24] 0.989 | [25] 0.906 | [27] 0.93 | [28] 0.859

CC(=O)CC(=O)Nc1ccccc1Cl
inactive: [1] 1 | [2] 0.997 | [4] 0.979 | [5] 0.998 | [6] 0.97 | [7] 1.02 | [8] 0.993 | [9] 0.966 | [30] 0.995 | [10] 0.982 | [11] 1.03 | [12] 1.01 | [13] 0.993 | [14] 1.01 | [15] 0.967 | [16] 1.02 | [17] 1.02 | [18] 0.993 | [19] 0.999 | [20] 0.947 | [21] 0.987 | [22] 1.02 | [23] 1 | [24] 0.992 | [25] 1 | [26] 1.01 | [27] 1 | [28] 0.978 | [29] 0.925 | S. cerevisiae strains, strain wild type, hits give low values 0.971

CN1CCc2cccc(Cl)c2CC1
inactive: [1] 0.986 | S. cerevisiae deletion strains, locus YAL040C, strain CLN3, hits give low values 1 | S. cerevisiae deletion strains, locus YCL061C, strain MRC1 (second series), hits give low values 1.01 | S. cerevisiae deletion strains, locus YDR363W, strain ESC2, hits give low values 1 | S. cerevisiae deletion strains, locus YER002W, strain NOP16, hits give low values 1 | [11] 0.993 | [20] 1.01 | S. cerevisiae deletion strains, locus YNL175C, strain NOP13, hits give low values 1.01 | S. cerevisiae deletion strains, locus YNL197C, strain WHI3, hits give low values 1.01 | S. cerevisiae deletion strains, locus YNL224C, strain SQS1, hits give low values 1 | [24] 1 | S. cerevisiae deletion strains, locus YOR083W, strain WHI5 (second series), hits give low values 1.01 | [27] 0.998

N[C@@H](CC(=O)N1CCn2c(nnc2C(F)(F)F)C1)Cc1cc(F)c(F)cc1F
inactive: S. cerevisiae deletion strains, locus YAL021C, strain ccr4, hits give low values 0.992 | S. cerevisiae deletion strains, locus YAL026C, strain drs2, hits give low values 0.97 | S. cerevisiae deletion strains, locus YAL030W, strain snc1, hits give low values 0.985 | S. cerevisiae deletion strains, locus YBL061C, strain skt5, hits give low values 0.985 | S. cerevisiae deletion strains, locus YBR009C, strain hhf1, hits give low values 0.949 | S. cerevisiae deletion strains, locus YBR023C, strain chs3, hits give low values 0.993 | S. cerevisiae deletion strains, locus YBR171W, strain sec66, hits give low values 0.992 | S. cerevisiae deletion strains, locus YBR231C, strain swc5, hits give low values 0.995 | S. cerevisiae deletion strains, locus YBR279W, strain paf1, hits give low values 0.988 | S. cerevisiae deletion strains, locus YCL011C, strain gbp2, hits give low values 0.982 | S. cerevisiae deletion strains, locus YCL016C, strain dcc1, hits give low values 0.992 | [3] 0.987 | S. cerevisiae deletion strains, locus YCL069W, strain vba3, hits give low values 0.984 | S. cerevisiae deletion strains, locus YCR088W, strain abp1, hits give low values 0.984 | S. cerevisiae deletion strains, locus YDL005C, strain med2, hits give low values 0.983 | S. cerevisiae deletion strains, locus YDL040C, strain nat1, hits give low values 0.992 | S. cerevisiae deletion strains, locus YDR001C, strain nth1, hits give low values 0.985 | S. cerevisiae deletion strains, locus YDR069C, strain doa4, hits give low values 0.971 | S. cerevisiae deletion strains, locus YDR137W, strain rgp1, hits give low values 1.01 | S. cerevisiae deletion strains, locus YDR159W, strain sac3, hits give low values 0.952 | S. cerevisiae deletion strains, locus YDR195W, strain ref2 0.941 | S. cerevisiae deletion strains, locus YDR297W, strain sur2, hits give low values 0.978 | S. cerevisiae deletion strains, locus YDR334W, strain swr1, hits give low values 0.982 | S. cerevisiae deletion strains, locus YDR335W, strain msn5, hits give low values 0.991 | S. cerevisiae deletion strains, locus YDR392W, strain spt3, hits give low values 0.887 | S. cerevisiae deletion strains, locus YEL003W, strain gim4, hits give low values 0.966 | S. cerevisiae deletion strains, locus YEL037C, strain rad23, hits give low values 0.983 | S. cerevisiae deletion strains, locus YEL061C, strain CIN8 (second series), hits give low values 0.983 | S. cerevisiae deletion strains, locus YER015W, strain faa2, hits give low values 0.978 | S. cerevisiae deletion strains, locus YER016W, strain bim1, hits give low values 0.995 | S. cerevisiae deletion strains, locus YER111C, strain swi4, hits give low values 0.988 | S. cerevisiae deletion strains, locus YER155C, strain BEM2 (second series), hits give low values 0.966 | S. cerevisiae deletion strains, locus YFR010W, strain ubp6, hits give low values 0.975 | S. cerevisiae deletion strains, locus YGL167C, strain pmr1, hits give low values 0.964 | S. cerevisiae deletion strains, locus YGL173C, strain kem1, hits give low values 0.985 | S. cerevisiae deletion strains, locus YGL227W, strain vid30, hits give low values 0.967 | S. cerevisiae deletion strains, locus YGL240W, strain doc1, hits give low values 0.981 | S. cerevisiae deletion strains, locus YGL253W, strain hxk2, hits give low values 0.996 | S. cerevisiae deletion strains, locus YHR013C, strain ard1, hits give low values 0.944 | S. cerevisiae deletion strains, locus YHR027C, strain rpn1, hits give low values 0.985 | [9] 1.03 | S. cerevisiae deletion strains, locus YHR079C, strain IRE1, hits give low values 0.985 | S. cerevisiae deletion strains, locus YHR142W, strain chs7, hits give low values 1.01 | S. cerevisiae deletion strains, locus YJL092W, strain hpr5, hits give low values 0.989 | S. cerevisiae deletion strains, locus YJL095W, strain BCK1 (second series), hits give low values 0.993 | S. cerevisiae deletion strains, locus YJL095W, strain BCK1, hits give low values 0.96 | S. cerevisiae deletion strains, locus YJL115W, strain asf1, hits give low values 0.984 | S. cerevisiae deletion strains, locus YJL129C, strain trk1, hits give low values 1.01 | S. cerevisiae deletion strains, locus YJL154C, strain vps35, hits give low values 0.987 | S. cerevisiae deletion strains, locus YJL164C, strain tpk1, hits give low values 1 | S. cerevisiae deletion strains, locus YJL166W, strain qcr8, hits give low values 0.993 | [30] 0.98 | S. cerevisiae deletion strains, locus YJR066W, strain TOR1, hits give low values 0.928 | S. cerevisiae deletion strains, locus YKL160W, strain elf1, hits give low values 1.01 | S. cerevisiae deletion strains, locus YKR026C, strain gcn3, hits give low values 0.972 | S. cerevisiae deletion strains, locus YKR091W, strain srl3, hits give low values 0.955 | S. cerevisiae deletion strains, locus YLL001W, strain dnm1, hits give low values 0.992 | S. cerevisiae deletion strains, locus YLL026W, hits give low values 0.995 | S. cerevisiae deletion strains, locus YLL041C, strain sdh2, hits give low values 0.994 | S. cerevisiae deletion strains, locus YLR027C, strain aat2, hits give low values 0.988 | S. cerevisiae deletion strains, locus YLR113W, strain HOG1, hits give low values 0.978 | S. cerevisiae deletion strains, locus YLR221C, strain rsa3, hits give low values 0.989 | S. cerevisiae deletion strains, locus YLR258W, strain gsy2, hits give low values 0.979 | S. cerevisiae deletion strains, locus YLR262C, strain YPT6 (second series), hits give low values 1 | S. cerevisiae deletion strains, locus YLR320W, strain mms22, hits give low values 0.998 | S. cerevisiae deletion strains, locus YLR342W, strain FKS1, hits give low values 0.958 | S. cerevisiae deletion strains, locus YLR357W, strain rsc2, hits give low values 0.989 | S. cerevisiae deletion strains, locus YLR370C, strain arc18, hits give low values 0.977 | S. cerevisiae deletion strains, locus YLR384C, strain iki3, hits give low values 0.969 | S. cerevisiae deletion strains, locus YML120C, strain ndi1, hits give low values 0.988 | S. cerevisiae deletion strains, locus YMR058W, strain fet3, hits give low values 0.977 | S. cerevisiae deletion strains, locus YMR125W, strain sto1, hits give low values 0.974 | S. cerevisiae deletion strains, locus YMR129W, hits give low values 0.984 | S. cerevisiae deletion strains, locus YMR205C, strain PFK2, hits give low values 0.96 | S. cerevisiae deletion strains, locus YMR231W, strain pep5, hits give low values 0.977 | S. cerevisiae deletion strains, locus YNL071W, strain lat1, hits give low values 0.979 | S. cerevisiae deletion strains, locus YNL183C, strain NPR1, hits give low values 0.898 | S. cerevisiae deletion strains, locus YNL209W, strain ssb2, hits give low values 0.986 | S. cerevisiae deletion strains, locus YNL248C, strain rpa49, hits give low values 1.01 | S. cerevisiae deletion strains, locus YNL322C, strain KRE1 (second series), hits give low values 0.975 | S. cerevisiae deletion strains, locus YNR049C, strain mso1, hits give low values 0.98 | S. cerevisiae deletion strains, locus YOR001W, strain rrp6, hits give low values 1.01 | S. cerevisiae deletion strains, locus YOR070C, strain gyp1, hits give low values 0.995 | S. cerevisiae deletion strains, locus YOR080W, strain dia2, hits give low values 0.976 | S. cerevisiae deletion strains, locus YOR083W, strain WHI5, hits give low values 1.01 | S. cerevisiae deletion strains, locus YOR106W, strain vam3, hits give low values 0.994 | S. cerevisiae deletion strains, locus YOR231W, strain MKK1, hits give low values 0.975 | S. cerevisiae deletion strains, locus YOR265W, strain rbl2, hits give low values 0.993 | S. cerevisiae deletion strains, locus YOR270C, strain vph1, hits give low values 0.984 | S. cerevisiae deletion strains, locus YOR290C, strain snf2, hits give low values 0.903 | S. cerevisiae deletion strains, locus YPL051W, strain arl3, hits give low values 1.01 | S. cerevisiae deletion strains, locus YPL078C, strain atp4, hits give low values 0.992 | S. cerevisiae deletion strains, locus YPL106C, strain sse1, hits give low values 0.976 | S. cerevisiae deletion strains, locus YPL240C, strain hsp82, hits give low values 0.965 | S. cerevisiae deletion strains, locus YPL256C, strain CLN2, hits give low values 0.981
